Laboratory results: ChEMBL document CHEMBL4513216, “Probing the Open Global Health Chemical Diversity Library for Multistage-Active Starting Points for Next-Generation Antimalarials” (ACS Infect Dis, 2020)
Among all 69,000 compounds or so, about 8,600 (12%) showed an effect of 50% or more. The sample as a whole holds a higher share of strong results than the screen did.

Tested on: Plasmodium berghei
Assay: Screen against P. berghei liver stage (PbLuc), transformed with Luciferase, at 10uM
Type: functional, HepG2
Conditions: tested at 10 uM

| Compound | INHIBITION [%] |
| --- | --- |
| CS(=O)(=O)NC[C@]12COC[C@H]1CN(CC1CCCC1)C2 | 6.82 |
| COCC1CC2(CCN(C(=O)c3ccc(C)nc3)CC2)CO1 (centres undefined) | -26.1 |
| Cc1cc(C(=O)NCCN2CCCc3ccccc32)[nH]n1 | 48.8 |
| CCS(=O)(=O)N1C[C@H]2CN(c3cnn(C)c3)C(=O)[C@H]2C1 | 60 |
| CCc1ncc2c(n1)CN(Cc1nc(-c3cccnc3)no1)CC2 | -10.6 |
| CC(=O)NCCNC(=O)Nc1cccc(Cl)c1SC(F)F | 46.4 |
| Cc1ncc2c(n1)CN(CC1CCCCO1)CC2 (centres undefined) | 3.17 |
| Cc1noc(C)c1C(=O)NCC(c1ccc(F)cc1)N(C)C (centres undefined) | 23.4 |
| NCc1cc(-c2ccccc2)n2nccc2n1 | 41.2 |
| Clc1cncc(NCc2cccc(COC3CCOCC3)c2)n1 | -16.8 |
| CNC(=O)c1sccc1S(=O)(=O)NC | 46.6 |
| Cc1cc(CN2C[C@@H]3COC[C@]3(CNC(=O)N(C)C)C2)no1 | 45.1 |
| Cc1nn(C)c(C)c1C1CCCN1C(=O)CCc1ccco1 (centres undefined) | -37.7 |
| Cc1oc(-c2cccc(F)c2F)nc1CN(CCO)C(C)C | 13.6 |
| CN(C)CCn1c(=O)oc2ccc(NC(=O)c3cc(Cl)c[nH]3)cc21 | -31.6 |
| CCc1nccn1CC(=O)N1CCN(C2CCc3ccccc3C2)CC1 (centres undefined) | 57.9 |
| CCOC(=O)C1(Cc2cccc(OC)c2)CCN(Cc2ncc[nH]2)CC1 | 57.6 |
| CC(NC(=O)NCCCN1CCCCCC1)c1nncn1C (centres undefined) | 30.2 |
| Cc1ccc(C(=O)N2C[C@@H]3CN(c4ncccn4)C[C@@H]3C2)cc1 | -13.7 |
| Cc1ccc(C(=O)N2CC[C@@]3(C[C@@H](NS(C)(=O)=O)CCO3)C2)s1 | 50.9 |
| CS(=O)(=O)CCNC(=O)c1cc2ccccc2nc1N1CCCC1 | -1.37 |
| Cc1cccnc1NC(=O)C1CSc2ncc(C)c(=O)n2C1 (centres undefined) | -4.99 |
| Cn1nc(C(=O)NC2(c3ccc(Cl)cc3)CCCC2)ccc1=O | 6.67 |

| Compound | INHIBITION [%] |
| --- | --- |
| O=S(=O)(c1ccccc1)N1CCOC(Cn2ccnc2)C1 (centres undefined) | -12.3 |
| O=C(NCCN1CCOCC1)c1ccn(COc2ccc(F)cc2)n1 | -8.9 |
| CC(C)(C)c1nnc(CN2CCN(CC(O)c3ccccc3)CC2)o1 (centres undefined) | 58.2 |
| Cc1ccc2[nH]c(=O)cc(C(=O)N[C@@H]3C[C@@H](CO)N(C)C3)c2c1 | 46.7 |
| O=c1n(CCNCc2cccc3ccccc23)nc2ccccn12 | 28.8 |
| COc1ccc(-n2nnnc2C2(NCc3ccco3)CCCCC2)cc1 | 24.2 |
| c1coc(CN2CCCn3c(CN4CCOCC4)nnc3C2)c1 | -4.26 |
| CC(NCC(=O)N1CCc2sccc2C1)c1ccccc1F (centres undefined) | 14.9 |
| Cc1nnc(SC2CCc3ccccc3NC2=O)n1C (centres undefined) | 38.1 |
| CCN(CC(C)C#N)C(=O)CNc1ccc(C(N)=O)c(C)c1 (centres undefined) | 92.5 |
| CC1COCCN1Cc1nc(-c2cccs2)no1 (centres undefined) | 22.9 |
| COC(=O)c1cccn1C1CCN(S(=O)(=O)c2ccccc2)CC1 | 19.5 |
| CCn1ncc2c1CCCC2NCc1ccccc1N1CCOCC1 (centres undefined) | 56.4 |
| COCCn1ccnc1C1CCCN(C(=O)c2cc(F)cc(F)c2)C1 (centres undefined) | 40.2 |
| Cc1nccn1CCCNC(=O)C1CCCCN1Cc1ccncc1 (centres undefined) | -2.07 |
| COCCN1CCN(C(C)C(=O)Nc2ccnn2C(C)C)CC1 (centres undefined) | 11.8 |
| CCSc1cc(C(=O)NCc2ccccc2O)ccn1 | 34.7 |
| CCN1CC(COC(=O)c2cc(C)nn2CC)CC1=O (centres undefined) | 50.4 |
| COc1cc(C)sc1C(=O)N1CCCC(n2nc(C)nc2C)C1 (centres undefined) | 48.2 |
| CN(C)C(=O)N1C[C@@H](C(=O)NCc2ccco2)C[C@H]2OCC[C@H]21 | -28 |
| CCc1nc(CN2CCCC(Cn3nc(C)nc3C)C2)no1 (centres undefined) | 33.3 |
| CC(C)CC(C)N(C)C(=O)CCn1cccn1 (centres undefined) | 64 |
| Cc1cnn(CC2CCCN2c2ncnc3ccsc23)c1 (centres undefined) | 47.7 |

| Compound | INHIBITION [%] |
| --- | --- |
| CN1CCN(C(=O)COCc2nc(-c3ccncc3)no2)CC1 | 11.4 |
| CCCS(=O)(=O)N1C[C@@H]2CN(Cc3cnn(C)c3)CCO[C@@H]2C1 | 65.6 |
| COc1ccc(CN2CC[C@H]3[C@H](CO[C@H]3CNC(=O)N(C)C)C2)cc1 | 4.61 |
| CC(C)(CNCc1ccc(OCc2cscn2)cc1)C(N)=O | -47 |
| CCc1nc(C2CCCN2C(=O)c2ccc3c(c2)[nH]c(=O)n3C)no1 (centres undefined) | -21.7 |
| c1cncc(NCCNC2CCSCC2)c1 | -22.8 |
| CC(C)Oc1cccc(F)c1C(C(=O)O)N1CCCN(C)CC1 (centres undefined) | 28.2 |
| C=C(Cl)CN1CCC(C(=O)c2cc(F)ccc2F)CC1 | 17.8 |
| COc1cccc2sc(N3CCN(C(=O)c4cc(C)on4)CC3)nc12 | 17.1 |
| CCn1cc(NC(=O)c2cc(C)nc(N3CCOCC3)n2)cn1 | 15.35 |
| COCC(=O)N1CCC(c2csc(NC(C)=O)n2)CC1 | 17.1 |
| Cc1ccccc1-c1cncc(C2CCN(CCO)CC2)n1 | 38.2 |
| CCN1Cc2cc(F)ccc2N(CC(O)C(F)(F)F)CCC1=O (centres undefined) | 47.2 |
| CC(=O)Nc1nc(CNc2ccccc2CCC(F)(F)F)cs1 | 42.6 |
| Cc1ccc(C2CN(c3nnc(C(F)F)s3)CCO2)c(C)c1 (centres undefined) | 57.4 |
| Cc1ccc(C(=O)NS(=O)(=O)c2ccccc2F)c(=O)[nH]1 | 33.8 |
| O=C(c1cnc2ccccc2c1)N1CCC2(CCN2c2ncccn2)C1 (centres undefined) | -78.5 |
| CCc1nc(C)c(C(=O)N(C)Cc2cnc3ccccn23)o1 | 10.6 |
| c1cnc(N2C[C@H](OCC3CCOCC3)[C@H]3COC[C@H]32)nc1 | 68.9 |
| CCC[C@H]1CN(C(=O)Cn2ccccc2=O)C[C@@H]1NS(C)(=O)=O | 20.6 |
| Cc1cc(C(F)(F)F)nc(CNC(=O)CCCN2CCCCC2)n1 | 48 |
| CN(C)C1CC2(CCN(C(=O)c3csnn3)CC2)c2ccccc21 (centres undefined) | -22.1 |
| CO[C@H]1CN(C(=O)OC(C)(C)C)CC1NCc1cccn1C (some centres undefined) | 54.5 |
